Where “and” joins values, the source holds several entries; their conditions need not be identical. Equal values may be shown once. For some of these results: Potency and affinity values are given separately. More than one record can exist for a structure, and the calls need not agree. Calls of active or inactive are those of the source. Unless noted, how the calls were made is not given here.
How the values were obtained:
[1] = liver-stage malaria parasite growth inhibition, primary screen, cell-based, HepG2, luciferase luminescence, HepG2 viability (AID 624349; in the data active means parasite load remaining mostly below about 12%, no sharp cut-off; inactive means mostly above about 10%;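 further: 100% = mean of DMSO negative control wells on the same plate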); settings: P. berghei liver stage in HepG2, luciferase luminescence, concentration not given here; parasite load remaining: stronger effect = lower value; viability: measured here: HepG2 viability without parasites
[2] = stimulators of nuclear beta-catenin in C2C12, primary screen, imaging, WNT3A-conditioned medium, mouse C2C12, NPC library (AID 1117326; in the data active means nuclear beta-catenin stimulation mostly above about 4.2%, no sharp cut-off; inactive means mostly below about 10%); settings: stronger effect = higher value
[3] = stimulators of insulin release from INS-1E, primary screen, cell-based, 5 mM glucose, NPC library (AID 1117329;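 active means compound raises insulin release from rat beta cells at 5 mM glucose, no numeric limit stated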); settings: rat INS-1E insulin secretion, at 10 µM, stronger effect = higher value
[4] = growth inhibition of GSK3B-pretreated HCT116 cells – cell-based, CellTiter-Glo, 0.2 to 20 µM (AID 1117336;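 active means compounds lowering colon cancer cell viability after pretreatment blocking the GSK3B kinase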); settings: HCT116 viability after GSK3B inhibitor, at 20 µM, stronger effect = higher value
[5] = inhibition of endothelial tube formation, primary screen, imaging, VEGF stimulated, CD31 staining, tube area, NPC library (AID 1117340;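 active means compound that reduces growth-factor-driven endothelial tube area in a mixed cell culture, no cutoff stated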); settings: VEGF-stimulated ADSC/ECFC co-culture, at 10 µM, stronger effect = higher value
[6] = glucagon-like peptide 1 release enhancers, primary assay, NCI-H716 cell line, NPC library (AID 1117341;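 active means compound raises GLP1 secretion from the human gut endocrine cells, with no numeric limit stated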); settings: NCI-H716 cells, at 10 µM, stronger effect = higher value
[7] = HCT116 colon cancer cell growth inhibition, primary screen, CellTiter-Glo luminescence, NPC library (AID 1117342;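 active means compounds that lower survival of HCT116 colon cancer cells in the luminescence readout, no numeric limit stated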); settings: at 20 µM (top of the series)
[8] = CellTiter-Glo luminescent readout of SW480 viability loss, NPC library primary (AID 1117343;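 active means compounds that lower viability of the colon cancer cells in the luminescence readout, with no numeric limit stated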); settings: CellTiter-Glo luminescence; at 20 µM (top of the series)
[9] = decreased DLD-1 cellular survival, CellTiter-Glo luminescent readout, NPC compound collection, primary HTS (AID 1117346;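 active means compounds that lower survival of DLD-1 colon cancer cells in the luminescence readout, no cutoff given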); settings: DLD-1 viability, CellTiter-Glo luminescence; at 20 µM (top of the series)
[10] = test system: Hepatitis C virus NS3 helicase; experiment: HCV NS3 helicase inhibitors, primary screen, biochemical, fluorescence polarization, LOPAC1280 library (AID 687035; in the data active means inhibition above about 37%); settings: Purified HCV NS3 helicase, Cy5-dT15 ssDNA binding fluorescence polarization; stronger effect = higher value; concentration not given here
[11] = Cy5 fluorescence quenching or enhancement artefacts, artefact control for HCV NS3 helicase inhibitor project, biochemical, LOPAC1280 (AID 687037); settings: Cy5-DNA-NS3h complex fluorescence interference counterscreen
[12] = Cy5 fluorescence interference with SSB-bound oligo, artefact control for HCV NS3 helicase inhibitor project, biochemical, NIH Clinical Collection, E. coli SSB (AID 743268)
[13] = test system: Hepatitis C virus NS3 helicase; experiment: HCV NS3 helicase inhibitors, primary screen, biochemical, fluorescence polarization, NIH Clinical Collection (AID 743270); settings: NS3 helicase binding to Cy5-dT15 DNA, stronger effect = higher value, concentration not given here
[14] = biological target: Single-stranded DNA-binding protein (Escherichia coli (strain K12)) (UniProt P0AGE0); experiment: E. coli SSB displacement from DNA, counter-screen for HCV NS3 helicase inhibitor project, biochemical, fluorescence polarization, NIH Clinical Collection (AID 743271; in the data active means inhibition above about 28%); settings: stronger effect = higher value, concentration not given here
[15] = fluorescence interference in NS3h assay format, artefact control for HCV NS3 helicase inhibitor project, biochemical, NIH Clinical Collection (AID 743272); settings: fluorescence interference counterscreen, stronger effect = lower value;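 further: HCV NS3 helicase with a Cy5 labelled single stranded DNA probe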
[16] = test system: Neuropilin-2 / VEGF-C interaction (human); experiment: inhibitors of NRP2–VEGF-C binding, biochemical, microplate binding format, z-score (AID 743281); settings: microplate NRP2/VEGF-C binding assay; stronger effect = lower value
[17] = biological target: Calcium-dependent protein kinase 1 (Plasmodium falciparum (isolate 3D7)) (UniProt P62344); experiment: PfCDPK1 kinase inhibitors, biochemical, TCAMS library (AID 1159585; cut-off not given, nearly all actives have IC50 up to about 0.98 µM;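 further: inhibitors leave more ATP so luminescence rises with inhibition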); settings: recombinant PfCDPK1, Kinase-Glo ATP depletion luminescence
Chain of Calcium-dependent protein kinase 1 (Plasmodium falciparum (isolate 3D7)) (P62344 whole entry, looked up): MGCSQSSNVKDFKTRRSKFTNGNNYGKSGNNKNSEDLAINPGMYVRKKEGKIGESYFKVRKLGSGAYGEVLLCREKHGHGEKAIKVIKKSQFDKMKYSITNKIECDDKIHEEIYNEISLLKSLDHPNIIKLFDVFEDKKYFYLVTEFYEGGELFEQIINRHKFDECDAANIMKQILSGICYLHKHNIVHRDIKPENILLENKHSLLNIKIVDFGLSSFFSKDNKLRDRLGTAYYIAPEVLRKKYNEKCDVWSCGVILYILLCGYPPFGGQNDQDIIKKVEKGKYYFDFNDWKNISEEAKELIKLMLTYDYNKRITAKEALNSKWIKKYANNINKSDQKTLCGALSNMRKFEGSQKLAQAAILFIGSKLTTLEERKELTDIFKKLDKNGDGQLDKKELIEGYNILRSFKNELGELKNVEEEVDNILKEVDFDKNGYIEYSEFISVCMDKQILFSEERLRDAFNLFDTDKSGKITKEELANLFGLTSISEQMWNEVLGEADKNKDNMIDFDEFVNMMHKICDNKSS

[18] = biological target: Plasmodium falciparum protein kinase 6 (PK6, PF3D7_1337100) (UniProt Q8IDW1); experiment: PfPK6 kinase inhibitors, biochemical, TCAMS library (AID 1159586); settings: recombinant PfPK6, Kinase-Glo ATP depletion luminescence
Chain of Plasmodium falciparum protein kinase 6 (PK6, PF3D7_1337100) (Q8IDW1 1-305): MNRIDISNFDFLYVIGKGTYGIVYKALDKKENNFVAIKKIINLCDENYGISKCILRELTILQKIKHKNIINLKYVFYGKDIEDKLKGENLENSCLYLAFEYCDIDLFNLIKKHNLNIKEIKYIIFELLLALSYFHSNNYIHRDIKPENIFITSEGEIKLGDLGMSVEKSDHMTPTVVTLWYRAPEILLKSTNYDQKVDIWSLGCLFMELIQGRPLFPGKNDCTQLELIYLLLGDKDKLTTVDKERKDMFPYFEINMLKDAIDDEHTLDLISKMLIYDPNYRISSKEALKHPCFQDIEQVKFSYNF

[19] = kinase inhibitors against Plasmodium liver-stage infection, cell-based, known kinase inhibitor set, luminescence, hepatoma host viability (AID 624392); settings: Plasmodium liver stage in hepatoma cells, luciferase luminescence, concentration not given here; liver cell % of control: measured here: host liver cell viability; parasite % of control: stronger effect = lower value;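 further: infected cells incubated roughly two days before readout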

CN(C)c1ccc2nc3ccc(=[N+](C)C)cc-3sc2c1
2.2%: nuclear beta-catenin stimulation ([2]; stimulation, at 2 µM)
active: viability decrease [4] 98.6% | tube area decrease [5] 103% | GLP1 secretion stimulation [6] 280% | inhibition of viability [7] 97.8% | viability decrease (inhibition) [8] 65.3%
inactive: parasite load remaining [1] 0.205% | nuclear beta-catenin stimulation ([2]; at 10 µM) 3.1% | insulin secretion stimulation [3] -1.1% | viability decrease (inhibition) [9] 44.2%
47.9%: viability [1]

NC1CCN(c2cccc(Cl)n2)CC1
71.3%: viability [1]
active: fluorescence ratio [12] 2.95 | inhibition [14] 133%
inactive: parasite load remaining [1] 103% | inhibition [10] -6% | fluorescence ratio (interference) [11] 1 | inhibition [13] -1.19% | fluorescence ratio [15] 0.9 | z-score [16] -0.326 | nuclear beta-catenin stimulation ([2]; at 10 µM) -1.8% | insulin secretion stimulation [3] -0.7% | viability decrease [4] -6.2% | tube area decrease [5] 3.8% | GLP1 secretion stimulation [6] 3.8% | inhibition of viability [7] 14.7% | viability decrease (inhibition) [8] 28.7% | viability decrease (inhibition) [9] -9.7%
1.1%: nuclear beta-catenin stimulation ([2]; stimulation, at 2 µM)

Nc1nc2c(ncn2COC(CO)CO)c(=O)[nH]1
114% and 95.7% and 65%: viability [1]
inactive: parasite load remaining [1] 53.7% and 86.2% and 12.5% | inhibition [10] -2% | fluorescence ratio (interference) [11] 1 | fluorescence ratio [12] 1.03 | inhibition [13] -3.18% | inhibition [14] -2.76% | fluorescence ratio [15] 1.02 | nuclear beta-catenin stimulation ([2]; at 10 µM) 1.2% | insulin secretion stimulation [3] 0% | viability decrease [4] -10.4% | tube area decrease [5] -6.4% | GLP1 secretion stimulation [6] -2% | inhibition of viability [7] 4.7% | viability decrease (inhibition) [8] -10.2% | viability decrease (inhibition) [9] -8.6%
1.2%: nuclear beta-catenin stimulation ([2]; stimulation, at 2 µM)

CN(Cc1cnc2nc(N)nc(N)c2n1)c1ccc(C(=O)N[C@@H](CCC(=O)O)C(=O)O)cc1
active: nuclear beta-catenin stimulation ([2]; at 10 µM) 74% | viability decrease [4] 87.8% | tube area decrease [5] 57.2% | inhibition of viability [7] 74.5% | viability decrease (inhibition) [8] 78.8% | viability decrease (inhibition) [9] 65.9%
inactive: parasite load remaining [1] 8.84% and 39.4% and 21.9% | inhibition [10] -1% | fluorescence ratio (interference) [11] 1 | fluorescence ratio [12] 0.92 | inhibition [13] 1.19% | inhibition [14] 26.9% | fluorescence ratio [15] 0.92 | z-score [16] -1.5 | insulin secretion stimulation [3] -1.8% | GLP1 secretion stimulation [6] 1.1% | outcome [17] | outcome [18]
38.7% and 143% and 94.1%: viability [1]
41%: nuclear beta-catenin stimulation ([2]; stimulation, at 2 µM)

CCOc1ccc2nc3cc(N)ccc3c(N)c2c1
inactive: nuclear beta-catenin stimulation ([2]; at 10 µM) 9.5% | insulin secretion stimulation [3] 3.5% | GLP1 secretion stimulation [6] 8.6% | viability decrease (inhibition) [9] 47.2% | outcome [17] | outcome [18]
active: viability decrease [4] 81.2% | tube area decrease [5] 73.3% | inhibition of viability [7] 70.6% | viability decrease (inhibition) [8] 121%
0.7%: nuclear beta-catenin stimulation ([2]; stimulation, at 2 µM)

CCCCN(CCCC)CCC(O)c1cc2c(Cl)cc(Cl)cc2c2cc(C(F)(F)F)ccc12 (stereo not given)
active: viability decrease [4] 99.2% | tube area decrease [5] 96.1% | inhibition of viability [7] 105% | viability decrease (inhibition) [8] 131% | viability decrease (inhibition) [9] 100%
0.7%: nuclear beta-catenin stimulation ([2]; stimulation, at 2 µM)
69.5%: viability [1]
inactive: parasite load remaining [1] 57.2% | nuclear beta-catenin stimulation ([2]; at 10 µM) 5.2% | insulin secretion stimulation [3] 0.4% | GLP1 secretion stimulation [6] -0.7%

C[C@@H]1CN(c2c(F)c(N)c3c(=O)c(C(=O)O)cn(C4CC4)c3c2F)C[C@H](C)N1
-1.1%: nuclear beta-catenin stimulation ([2]; stimulation, at 2 µM)
inactive: parasite load remaining [1] 16.6% | nuclear beta-catenin stimulation ([2]; at 10 µM) -1.1% | insulin secretion stimulation [3] 2.1% | viability decrease [4] 13.2% | tube area decrease [5] -14.6% | GLP1 secretion stimulation [6] 0.3% | inhibition of viability [7] 23.4% | viability decrease (inhibition) [8] -0.6% | viability decrease (inhibition) [9] -18.8%
70%: viability [1]

NS(=O)(=O)c1cc2c(cc1Cl)NC(C1CC3C=CC1C3)NS2(=O)=O (stereo not given)
133%: viability [1]
0%: nuclear beta-catenin stimulation ([2]; stimulation, at 2 µM)
inactive: parasite load remaining [1] 56.1% | inhibition [10] -1% | fluorescence ratio (interference) [11] 1 | nuclear beta-catenin stimulation ([2]; at 10 µM) 0.8% | insulin secretion stimulation [3] -1% | viability decrease [4] -17% | tube area decrease [5] 2.9% | GLP1 secretion stimulation [6] -2.5% | inhibition of viability [7] -8.27% | viability decrease (inhibition) [8] 8.9% | viability decrease (inhibition) [9] -15.4%

CN(C)CC[C@@H](c1ccc(Br)cc1)c1ccccn1
70.1%: viability [1]
inactive: parasite load remaining [1] 84.6% | inhibition [10] 0% | fluorescence ratio (interference) [11] 1 | fluorescence ratio [12] 1.07 | inhibition [13] -2.77% | inhibition [14] -3.18% | fluorescence ratio [15] 0.87 | z-score [16] -0.605 | nuclear beta-catenin stimulation ([2]; at 10 µM) 1.1% | viability decrease [4] -41.6% | tube area decrease [5] -18.3% | GLP1 secretion stimulation [6] 1.6% | inhibition of viability [7] 27.2% | viability decrease (inhibition) [8] 30.9% | viability decrease (inhibition) [9] 10.2%
active: insulin secretion stimulation [3] 81.9%
-0.3%: nuclear beta-catenin stimulation ([2]; stimulation, at 2 µM)

COc1cc2c(Nc3ccc(Br)cc3F)ncnc2cc1OCC1CCN(C)CC1
42.4% and 45.4% and 52%: liver cell % of control [19]
-0.9%: nuclear beta-catenin stimulation ([2]; stimulation, at 2 µM)
inactive: parasite % of control [19] 0.285% and 8.38% and 117% | nuclear beta-catenin stimulation ([2]; at 10 µM) -0.3% | insulin secretion stimulation [3] 2.4% | viability decrease [4] -7.7% | tube area decrease [5] -0.5% | GLP1 secretion stimulation [6] 1.5% | inhibition of viability [7] -16% | viability decrease (inhibition) [8] -11.4% | viability decrease (inhibition) [9] -10.1% | outcome [18]

CC(=O)[C@]1(O)Cc2c(O)c3c(c(O)c2[C@@H](O[C@H]2C[C@H](N)[C@H](O)[C@H](C)O2)C1)C(=O)c1ccccc1C3=O
-0.405% (inactive) and 0.045% (active): parasite load remaining [1]
94.8%: nuclear beta-catenin stimulation ([2]; stimulation, at 2 µM)
active: fluorescence ratio (interference) [11] 0.8 | fluorescence ratio [12] 0.31 | fluorescence ratio [15] 0.67 | nuclear beta-catenin stimulation ([2]; at 10 µM) 18.6% | viability decrease [4] 84% | tube area decrease [5] 85.6% | inhibition of viability [7] 68.9% | viability decrease (inhibition) [8] 84.7% | viability decrease (inhibition) [9] 85.5%
inactive: inhibition [10] -1% | inhibition [13] 0.4% | inhibition [14] 14.5% | z-score [16] 1.07 | insulin secretion stimulation [3] -1.8% | GLP1 secretion stimulation [6] -0.2%
2.19% and 69.5%: viability [1]

— PubChem BioAssay
